Screens from PubChem.
IL-1B inflam inh: inflammasome signaling inhibition, IL-1 beta readout; THP-1 LPS/ATP IL-1B secretion, AlphaLISA, 16 h; hits give low values; activity change, % at 57.5 µM; hit rate 4.7% among 360,000; AID 743279; in the data active = activity change below about -50%; inconclusive = mostly about -30% to -49%; also: % is scaled to controls: 0 for no effect and ±100 for the full control effect
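Secreted IL-1B measured by AlphaLISA bead assay after 16 h compound exposure of THP-1 cells; compounds (final up to 57.5 uM) added 1 h before LPS (250 ng/mL) and ATP (1.25 mM) stimulation; lower signal means less secretion.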
KB-V1 cytotox: kills drug-selected multidrug resistant KB-V1 cells. KB-V1 MDR cells viability, CellTiter-Glo, 72 h. Potency, µM (top dose mostly 46.1 µM), actives largely listed as cytotoxic. hit rate 3.4% among 400,000; also: potency is read from the fitted curve at half-maximal effect; % is scaled to controls: 0 for no effect and ±100 for the full control effect; nearly all actives have a fitted effect of over 60% in size
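Cytotoxicity via CellTiter-Glo luminescence after 72 h compound exposure at 37 degrees C. Cells: drug-selected KB-V1 line, DMEM phenol-red free plus 10% FBS. Compounds tested at multiple concentrations; normalized data fitted to concentration-effect curves.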
MCF10A rerep: induces DNA re-replication in MCF 10a normal breast cells; MCF 10A DNA re-replication, Hoechst nuclear intensity, 48 h; Potency, µM (highest dose often 46.1 µM), for the others: top-dose activity, positive = re-replication, most hits filed as activators; hit rate 2.9% among 350,000; AID 624296; also: potency is read from the fitted curve at half-maximal effect; % of control where 0% means no effect; nearly all actives have a fitted effect of over 50% in size
KB-3-1 cytotox: kills parental KB-3-1 adenocarcinoma cells; Potency, µM (doses to about 46.1 µM), usual class: cytotoxic; hit rate 1.4% among 400,000; KB-3-1 viability, CellTiter-Glo ATP luminescence, 72 h; also: potency is read from the fitted curve at half-maximal effect; % is scaled to controls: 0 for no effect and ±100 for the full control effect; nearly all actives have a fitted effect of over 60% in size
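Parental KB-3-1 adenocarcinoma cells in phenol-red-free DMEM with 10% FBS were pin-treated with compounds at several concentrations, incubated 72 h at 37 °C, and viability read by CellTiter-Glo luminescence; concentration-effect curves were fitted after normalization.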
SW480 rereplic: induces DNA re-replication in SW480 colon adenocarcinoma cells | SW480 DNA re-replication, Hoechst DNA content imaging, 48 h | Potency, µM (series often up to 46.1 µM), inactives show at the highest dose re-replication activation, most hits filed as activators | hit rate 1.8% among 340,000 | AID 624297; also: potency is read from the fitted curve at half-maximal effect; % of control where 0% means no effect; nearly all actives have a fitted effect of over 55% in size
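Image-based read-out: total Hoechst fluorescence of nuclei (405 nm excitation, 500-530 nm emission), with hits raising the fraction of high-intensity nuclei. SW480 colon cells incubated 48 hr with compounds at 37 C.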
* marks the source's active call; other numbers are inactive results. This is a sample that favours compounds with a hit; in the whole collection about 9.9% have one here. Unless noted, calls follow the shape of the dose curve; as a rule, active = well fitted curve in the direction sought with a large enough effect; inconclusive = small, poorly fitted or top-dose-only effect, or another doubt; inactive = no such curve, though single readings can be large; an effect the other way counts as inactive or inconclusive.

What do the screens show for `CC(=O)Nc1cccc(C(=O)OCC(=O)N2CCC(c3ccccc3)=N2)c1`?
IL-1B inflam inh: -20; KB-V1 cytotox: inactive; MCF10A rerep: -10%; KB-3-1 cytotox: inactive; SW480 rereplic: 1%

How did CCN(CCS(=O)(=O)c1ccc(Cl)cc1)Cc1nc2ccccc2c(=O)[nH]1 do in these assays?
IL-1B inflam inh: 4; KB-V1 cytotox: 7.3µM*; MCF10A rerep: 3%; KB-3-1 cytotox: inactive; SW480 rereplic: -7%

Results for Cc1ccc(CNC(=O)CSCc2nc(-c3cccc(C)c3)oc2C)cc1 ?
KB-V1 cytotox: inactive; KB-3-1 cytotox: inconclusive

What do the screens show for `Cc1cccc(CSc2ncc(Cl)c(C(=O)Nc3sc4c(c3C(N)=O)CCCC4)n2)c1`?
KB-V1 cytotox: inactive; KB-3-1 cytotox: inactive

How did CCOC(=O)c1ccc(NC(=S)Nc2ccc(C)cc2)cc1 do in these assays?
IL-1B inflam inh: -8; KB-V1 cytotox: inactive; MCF10A rerep: -2%; KB-3-1 cytotox: inactive; SW480 rereplic: 5%

What do the screens show for `Cc1ccc(-c2n[nH]c(=O)c3ccccc23)cc1S(=O)(=O)Nc1ccccc1`?
IL-1B inflam inh: -8; KB-V1 cytotox: 21µM*; MCF10A rerep: inconclusive; KB-3-1 cytotox: inconclusive; SW480 rereplic: 1%

How did O=C(c1ccc(Oc2ccc(C(F)(F)F)cn2)cc1)N1CCN(c2ccccc2)CC1 do in these assays?
IL-1B inflam inh: -10; KB-V1 cytotox: 21µM*; MCF10A rerep: 26%; KB-3-1 cytotox: inconclusive; SW480 rereplic: -3%

What do the screens show for `NS(=O)(=O)c1cccc(NC(=S)NC(=O)C23CC4CC(CC(C4)C2)C3)c1`?
IL-1B inflam inh: -86*; KB-V1 cytotox: 18µM*; MCF10A rerep: inconclusive; KB-3-1 cytotox: inactive; SW480 rereplic: 3%

How did COc1cnc(-c2ccccn2)nc1Sc1ccccc1Cl do in these assays?
IL-1B inflam inh: 44; KB-V1 cytotox: inactive; MCF10A rerep: inconclusive; KB-3-1 cytotox: inconclusive; SW480 rereplic: 13µM*

Results for CCN=C1S/C(=C\c2cc(OCC)c(O)cc2Br)C(=O)N1CC ?
IL-1B inflam inh: -20; KB-V1 cytotox: inactive; MCF10A rerep: 18µM*; KB-3-1 cytotox: inconclusive; SW480 rereplic: inconclusive

What do the screens show for `COc1ccc(Nc2nc(NCCO)nc(N3CCCC3)n2)cc1`?
KB-V1 cytotox: inactive; MCF10A rerep: 9%; KB-3-1 cytotox: inactive; SW480 rereplic: -65%

Results for COc1ccc(C(=O)COC(=O)c2ccc(NC(=O)c3ccccc3)cc2)cc1 ?
IL-1B inflam inh: 0; KB-V1 cytotox: 15µM*; MCF10A rerep: 4%; KB-3-1 cytotox: inactive; SW480 rereplic: inconclusive

What do the screens show for `OCC1(Cc2ccccc2)CCN(Cc2ccc(C(F)(F)F)cc2)CC1`?
IL-1B inflam inh: -51*; KB-V1 cytotox: inconclusive; MCF10A rerep: inconclusive; KB-3-1 cytotox: inactive; SW480 rereplic: 3%

How did COc1ccccc1/C=C/C1(C(=O)NC2CCCC2)CC(=O)N1c1ccccc1 (stereo not drawn) do in these assays?
IL-1B inflam inh: 97; KB-V1 cytotox: 3.7µM*; MCF10A rerep: 9.2µM*; KB-3-1 cytotox: 3.7µM*; SW480 rereplic: 7.3µM*

What do the screens show for `COc1ccccc1NC(=O)CSC1=NCCN1`?
IL-1B inflam inh: 2; KB-V1 cytotox: inactive; MCF10A rerep: -57%; KB-3-1 cytotox: inactive; SW480 rereplic: -692%

What do the screens show for `COc1ccc(OC)c(NC(=O)NNC(=O)COc2ccc(F)cc2F)c1`?
IL-1B inflam inh: inactive; KB-V1 cytotox: inactive; MCF10A rerep: -9%; KB-3-1 cytotox: inactive; SW480 rereplic: inconclusive

How did COc1ccc(S(=O)(=O)N(C)C)cc1NC(=O)CN1CCN(C(=O)C2CC2)CC1 do in these assays?
IL-1B inflam inh: 12; KB-V1 cytotox: inactive; MCF10A rerep: 18%; KB-3-1 cytotox: inconclusive; SW480 rereplic: 1%

What do the screens show for `Cn1c(-c2ccc3c(c2)OCO3)cnc1NCc1ccccc1`?
IL-1B inflam inh: -10; KB-V1 cytotox: 13µM*; MCF10A rerep: 26µM*; KB-3-1 cytotox: inconclusive; SW480 rereplic: inconclusive
